Bioassay records: PubChem BioAssay, Buhrlage Lab, Dana-Farber Cancer Institute and Novartis Institutes for BioMedical Research (Cambridge, Mass)
Most compounds without a hit are left out; they make up all but 13% or so of the library.
USP28 inh – inhibitors of human USP28 deubiquitinase; 3% of 47,000 active; purified USP28, Ub-rhodamine cleavage fluorescence, 30 min; Ubiquitin carboxyl-terminal hydrolase 28 (Homo sapiens), Q96RU2; AID 1645857, 2021; inhibition, % at 25 µM
USP8 inh – inhibitors of human USP8 deubiquitinase; purified USP8, Ub-rhodamine cleavage fluorescence, 30 min; inhibition, % at 20 µM; 4.2% of 47,000 active; AID 1645853, 2021
Target sequence (P40818 whole entry, looked up): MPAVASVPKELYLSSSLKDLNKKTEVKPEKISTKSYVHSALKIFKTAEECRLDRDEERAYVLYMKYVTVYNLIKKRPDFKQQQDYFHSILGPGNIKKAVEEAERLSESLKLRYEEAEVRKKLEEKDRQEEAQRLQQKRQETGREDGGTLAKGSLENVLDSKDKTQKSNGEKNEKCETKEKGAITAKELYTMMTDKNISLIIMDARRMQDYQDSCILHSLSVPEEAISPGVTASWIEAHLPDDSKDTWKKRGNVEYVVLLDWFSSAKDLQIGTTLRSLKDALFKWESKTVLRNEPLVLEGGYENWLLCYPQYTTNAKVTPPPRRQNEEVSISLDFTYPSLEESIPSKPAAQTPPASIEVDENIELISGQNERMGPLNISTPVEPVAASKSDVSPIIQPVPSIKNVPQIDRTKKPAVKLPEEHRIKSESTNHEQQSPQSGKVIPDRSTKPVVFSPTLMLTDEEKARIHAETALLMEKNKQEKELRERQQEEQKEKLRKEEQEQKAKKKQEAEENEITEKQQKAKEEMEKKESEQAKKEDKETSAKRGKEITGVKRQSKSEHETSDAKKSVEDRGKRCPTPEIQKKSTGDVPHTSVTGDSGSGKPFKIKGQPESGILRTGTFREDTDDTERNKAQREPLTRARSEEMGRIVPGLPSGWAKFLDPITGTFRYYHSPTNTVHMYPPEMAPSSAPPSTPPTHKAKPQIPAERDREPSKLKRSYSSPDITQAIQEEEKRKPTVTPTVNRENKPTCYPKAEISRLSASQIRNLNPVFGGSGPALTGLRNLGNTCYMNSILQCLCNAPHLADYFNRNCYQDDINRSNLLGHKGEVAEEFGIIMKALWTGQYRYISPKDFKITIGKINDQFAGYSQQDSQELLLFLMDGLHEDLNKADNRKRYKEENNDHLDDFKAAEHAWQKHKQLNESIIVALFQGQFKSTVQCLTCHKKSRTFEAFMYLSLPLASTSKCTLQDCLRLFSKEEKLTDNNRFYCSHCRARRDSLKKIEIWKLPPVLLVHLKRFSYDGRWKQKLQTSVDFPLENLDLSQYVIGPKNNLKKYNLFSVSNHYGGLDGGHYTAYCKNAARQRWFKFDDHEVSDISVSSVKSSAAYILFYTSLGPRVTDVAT
USP30 block – inhibitors of human USP30 deubiquitinase. AID 1645860, 2021. 5.3% of 47,000 active. inhibition, % at 25 µM. Ubiquitin carboxyl-terminal hydrolase 30 (Homo sapiens), Q70CQ3. purified USP30, Ub-rhodamine cleavage fluorescence
USP17 block – inhibitors of human USP17 deubiquitinase; Ubiquitin carboxyl-terminal hydrolase 17-like protein 5 (Homo sapiens), A8MUK1; inhibition, % at 50 µM; 6.5% of 47,000 active; purified USP17, Ub-rhodamine cleavage fluorescence, 3 h
Active calls of the source: *. Rule as the data show it: active = inhibition above about 30%; inactive = the rest.

`CSc1cccc(NC(=O)CCc2nc3c(C)nn(-c4ccccc4)c3n(C)c2=O)c1` gave USP28 inh -1, USP8 inh 1, USP30 block -1 and USP17 block 43*.
Screening Cc1ccc(NC(=O)c2nnc(C3CCCN3C(=O)C3CCC3)s2)cc1 (stereo unspecified) returned USP28 inh 15, USP8 inh -47, USP30 block 33* and USP17 block 14.
Cc1c(Cl)cccc1NS(=O)(=O)c1ccc(NC(=O)Nc2ccccc2)cc1 was read as USP28 inh 4, USP8 inh -18, USP30 block 34* and USP17 block 39*.
For O=C(Cn1cc(S(=O)(=O)N2CCCCCC2)ccc1=O)Nc1ccccc1 the results were USP28 inh -9, USP8 inh 9, USP30 block -13 and USP17 block 36*.
O=C(Nc1ccccc1)N1CCC(CCOc2ccccc2)CC1 was read as USP28 inh -17, USP8 inh 4, USP30 block 13 and USP17 block 7.
For CC1OC(CC(=O)O)CC23OC12C(=O)c1c(O)cccc1C3=O (stereo unspecified) the results were USP28 inh 14, USP8 inh -11, USP30 block -93 and USP17 block 63*.
Screening CCOC(=O)c1cc2c(ccn2C)n1Cc1cccc2ccccc12 returned USP28 inh 21, USP8 inh 87*, USP30 block -50 and USP17 block 54*.
For Cc1nc2ccc(NC(=O)c3cccc(C(F)(F)F)c3)cc2nc1C the results were USP28 inh -11, USP8 inh -134, USP30 block -64 and USP17 block -16.
`CCCn1c(CCC(=O)Nc2ccccc2C)nc2cc(S(=O)(=O)N3CCOCC3)ccc21` gave USP28 inh -2, USP8 inh 0, USP30 block -7 and USP17 block -4.
Screening CCc1ccc(NC(=O)N2CCc3[nH]cnc3C2c2ccncc2)cc1 (stereo unspecified) returned USP28 inh 4, USP8 inh 4, USP30 block 7 and USP17 block 1.
Screening COc1ccc(NC(=O)Cc2ccccc2F)cc1S(=O)(=O)N1CCCCC1 returned USP28 inh 10, USP8 inh 3 and USP30 block 8.
CCN1C(=O)c2ccccc2S(=O)(=O)c2ccc(C(=O)N3CCN(c4cccc(C)c4)C(C)C3)cc21 (stereo unspecified) was read as USP28 inh -6, USP8 inh -8, USP30 block -1 and USP17 block -15.
`O=C(Nc1ccc(S(=O)(=O)c2cccc(C(F)(F)F)c2)cc1)c1ccc(F)cc1` gave USP28 inh 14, USP8 inh -1, USP30 block 41* and USP17 block -3.
Cc1ccc2cccc(OCc3nnc(SCC(=O)c4ccc(Cl)cc4)n3C)c2n1 was read as USP28 inh 6, USP8 inh 33*, USP30 block 39* and USP17 block 61*.
For Cc1ccc2c(Sc3ccc(Cl)cc3)c(C(=O)N3CCC4(CC3)OCCO4)[nH]c2c1 the results were USP28 inh 32*, USP8 inh 1, USP30 block 19 and USP17 block 14.
`COc1ccc(-c2nnn(Cc3ccc(-c4ccccc4)cc3)n2)cc1OC` gave USP28 inh -4, USP8 inh 14, USP30 block 1 and USP17 block 4.
For COc1ccc(OC)c(NC(=O)CSc2nc(C)nc3c2oc2ccccc23)c1 the results were USP28 inh 8, USP8 inh 3, USP30 block 18 and USP17 block 61*.
Screening CNC(=O)c1ncn2c1C(=O)N(C1CC1)C(C)(C(=O)NCc1ccc(OC)cc1)C2 (stereo unspecified) returned USP28 inh 2, USP8 inh 9, USP30 block 0 and USP17 block -2.
For Cc1cccc(S(=O)(=O)N2CCC(c3cc(N)on3)CC2)c1 the results were USP28 inh -8, USP8 inh -24, USP30 block -14 and USP17 block -3.
For Cc1ccc(OC(C)C(=O)Nc2ccc3nsnc3c2)cc1C (stereo unspecified) the results were USP28 inh -64, USP8 inh 45*, USP30 block -19 and USP17 block 4.
Screening Cc1cccc(-n2nnc3c(=O)n(CC(=O)Nc4ccc5c(c4)OCCO5)cnc32)c1 returned USP28 inh 0, USP8 inh 8, USP30 block -9 and USP17 block 0.
`O=C(NC1CCCC1)c1cn(Cc2ccccc2)nc1-c1cccnc1` gave USP28 inh 11, USP8 inh 4, USP30 block 38* and USP17 block 8.
